In the supplement of paper PMC12669032:
Unmarked numbers belong to inactive results.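 The calls were made as follows: active = AUC reduced over 20% with Padj below 0.05 in at least 2 of 3 replicates; inactive = otherwise.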

Assays:
Roseburia intestinalis = experiment: growth AUC relative to DMSO control (median of replicates) (fraction); higher = more growth (less inhibition), active = hit call of the paper; conditions: 20 µM; 24 h
Method in brief: (§1)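 Hourly OD600 readings over 24 h tracked anaerobic gut bacterial monocultures grown at 37 °C in mGAM from OD600 0.05 with 20 µM compound (1% DMSO). After the minimum OD was set to 0, area under the growth curve was normalised to the plate median of solvent-only wells, or to row and column medians on the industrial chemical plate. Values are medians of three biological replicates grown on separate days.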

Streptococcus salivarius = experiment: as above; conditions: 20 µM; 24 h
Method in brief: as §1

Compound | growth AUC (Roseburia intestinalis) | growth AUC (Streptococcus salivarius)
CCOc1ccc(C2(C(=O)OC(C#N)c3cccc(Oc4ccccc4)c3)CC2(Cl)Cl)cc1 (configuration not stated) | 0.951 | 0.891
CCOC(=O)Cc1[nH]nc2ccc(Cl)cc12 | 1.14 | 1
O=C(O)C1(C(=O)Nc2ccc(Cl)cc2Cl)CC1 | 1.02 | 1.01
c1ccc2c(c1)Cc1ccccc1-2 | 1 | 0.985
COC(=O)c1ccc(CNS(C)(=O)=O)cc1S(=O)(=O)NC(=O)Nc1nc(OC)cc(OC)n1 | 0.973 | 1.07
Cc1ccc(C)c(O)c1 | 0.996 | 1.09
NC(=O)c1c(Cl)cccc1Cl | 0.906 | 0.991
O=C1NC(=O)c2ccccc21 | 1.11 | 1
CCC/C(=N\OCC)C1=C(O)CC(C2CCCSC2)CC1=O (configuration not stated) | 0.937 | 0.974
COC(=O)CSc1cc(N=c2sc(=O)n3n2CCCC3)c(F)cc1Cl | 0.971 | 0.946
CC1(C)C(=O)Oc2ccc(OS(C)(=O)=O)cc21 | 1.02 | 1.02
Clc1ccc(CSc2ccc(Cl)cc2)cc1 | 0.965 | 1.01
CC(C)N(C(=O)CS(=O)(=O)[O-])c1ccccc1.[Na+] | 1.02 | 0.997
CCSC(=O)COc1ccc(Cl)cc1C | 0.969 | 0.915
CCOC(=O)[C@@H](C)Oc1ccc(Oc2cnc3cc(Cl)ccc3n2)cc1 | 1.01 | 1.04
CN1CCC[C@H]1c1cccnc1 | 0.933 | 0.949
CCc1cccc(CC)c1N(COC)C(=O)CS(=O)(=O)[O-].[Na+] | 1.03 | 0.964
Br[C@@H]1CC[C@H](Br)[C@H](Br)CC[C@@H](Br)[C@@H](Br)CC[C@H]1Br | 0.962 | 0.868
COc1nc(N)nc(C(F)(F)F)n1 | 1.05 | 1
COC(=O)c1ccccc1S(=O)(=O)NC(=O)n1nc(OCC(C)O)n(C)c1=O (configuration not stated) | 1.01 | 1
O=C(O)Cc1cccc2ccccc12 | 1.04 | 0.99

Compound | growth AUC (Roseburia intestinalis) | growth AUC (Streptococcus salivarius)
COc1ccc(Cl)c(Cl)c1Cl | 0.999 | 1.06
CC(C)CNC(=O)N1CCNC1=O | 1.1 | 0.995
CS(=O)(=O)c1ccc(C(=O)O)c(N)c1 | 1.07 | 1.03
CCNc1nc(NC(C)(C)C)nc(OC)n1 | 1.05 | 1
CCCCCCC(C)OC(=O)COc1nc(F)c(Cl)c(N)c1Cl (configuration not stated) | 0.967 | 0.966
Cc1cccc(C)c1O | 0.942 | 0.968
CCCCOCCOCCOCc1cc2c(cc1CCC)OCO2 | 1 | 1.03
O=C(O)CCCc1c[nH]c2ccccc12 | 0.96 | 1
COc1cc(OC)nc(NC(=O)NS(=O)(=O)Nc2ccccc2C(=O)C2CC2)n1 | 1.1 | 0.955
CCOC(=O)C(C)N(C(=O)c1ccccc1)c1ccc(Cl)c(Cl)c1 (configuration not stated) | 0.958 | 0.947
Cc1ccc(Cl)cc1 | 1 | 1.02
COc1nc(OC)nc(C(=O)c2cccc(F)c2N(C)S(=O)(=O)C(F)F)n1 | 1.01 | 1.02
NC(Cn1cncn1)C(=O)O (configuration not stated) | 1 | 0.998
C=O | 1.1 | 1
CC1=C(c2ccccc2)C(=O)N(C(C)(C)c2cc(Cl)cc(Cl)c2)CO1 | 1.03 | 0.979
CCOc1ccc(NC(=O)OC(C)C)cc1OCC | 1 | 0.975
CC1(C)C(C(=O)OC(C#N)c2cccc(Oc3ccccc3)c2)C1C(Br)C(Br)(Br)Br (configuration not stated) | 0.932 | 0.972
NC(=O)Cc1cccc2ccccc12 | 1.05 | 1.05
S=C([S-])NCCNC(=S)[S-].S=C([S-])NCCNC(=S)[S-].[Mn+2].[Zn+2] | 0.999 | 1.03
O=C(Nc1ccc(F)cc1)c1cccc(Oc2cccc(C(F)(F)F)c2)n1 | 0.918 | 0.956
O=[N+](Nc1ccccc1)c1ccccc1 | 0.944 | 1.06

Compound | growth AUC (Roseburia intestinalis) | growth AUC (Streptococcus salivarius)
CCSC(=O)N(CC(C)C)CC(C)C | 1.01 | 0.997
CCOC(=O)C1CC(=O)C(=C(O)C2CC2)C(=O)C1 (configuration not stated) | 1 | 0.988
O=C(O)c1cccc2nnsc12 | 0.989 | 1.01
CC(C)(C)[C@@H](O)[C@@H](Cc1ccc(Cl)cc1)n1cncn1 (mixture of isomers) | 0.963 | 0.95
CCC(C)c1cc([N+](=O)[O-])cc([N+](=O)[O-])c1OC(=O)OC(C)C (configuration not stated) | 0.692 (active) | 0.901
CCNc1nc(NC(C)(C)C)[nH]c(=O)n1 | 1.03 | 1.03
CN(C)C(N)=O | 0.996 | 1.02
Cc1c(Br)c2ccc(F)cc2n1S(=O)(=O)c1ncn(S(=O)(=O)N(C)C)n1 | 1.06 | 1.06
COCC(=O)N(c1c(C)cccc1C(=O)O)C(C)C(=O)O (configuration not stated) | 1.02 | 0.982
CCCCCCCCc1c(CC)nc2ncnn2c1N | 0.948 | 0.985
CCCCCCCCSCCO | 0.944 | 0.959
CCCOC(=O)NCCCN(C)C | 1.02 | 0.967
FC(F)(F)c1cccc(C(c2ccccc2)(c2ccccc2)n2cncn2)c1 | 0.911 | 0.94
CCCCCCCC/C=C\CCCCCCCCCCCCC | 1.07 | 1.03
Oc1ccc2nc(-c3cscn3)[nH]c2c1 | 1.03 | 1.07
CC(C)COC(=O)COc1cc(Cl)c(Cl)cc1Cl | 1.01 | 0.958
Cc1cc(CC(C)CC(C)(C)C)n(O)c(=O)c1.NCCO (configuration not stated) | 0.995 | 1.02
O=[N+]([O-])c1ccc2c(c1)Cc1ccccc1-2 | 1.01 | 0.988
CC(=O)Oc1c(Cl)c(Cl)c(Cl)c(Cl)c1Cl | 1.04 | 0.909
CCCCN(C)C(=O)Nc1ccc(Cl)c(Cl)c1 | 0.956 | 0.971
CC(C)C(O)(c1ccc(OC(F)(F)F)cc1)c1cncnc1 (configuration not stated) | 1.04 | 1.04

Compound | growth AUC (Roseburia intestinalis) | growth AUC (Streptococcus salivarius)
Oc1cccc2ccccc12 | 0.952 | 0.986
CC1CN(C2CCCCCCCCCCC2)CC(C)O1 (mixture of isomers) | 0.992 | 1
C#CCOc1cc(-n2nc(C(C)(C)C)oc2=O)c(Cl)cc1Cl | 0.909 | 0.963
CCc1nc2ncnn2c(N)c1CCCCCC(=O)O.Cl | 0.955 | 1.02
C[S+](C)CCC(=O)O.[Cl-] | 1.01 | 0.994
CCOC(=O)NCCOc1ccc(Oc2ccccc2)cc1 | 0.984 | 0.976
CCOC(=O)C1=NN(c2ccc(Cl)cc2Cl)C(C)(C(=O)OCC)C1 (configuration not stated) | 0.952 | 0.994
COC(=O)c1ccc(I)cc1S(=O)(=O)[N-]C(=O)Nc1nc(C)nc(OC)n1.[Na+] | 0.934 | 0.948
CCNc1nc(NCC)nc(OC)n1 | 0.993 | 1.01
O=S(=O)(Oc1ccc(Cl)cc1)c1ccccc1 | 0.988 | 0.955
C/C=C/C(=O)Oc1c(C(C)CCCCCC)cc([N+](=O)[O-])cc1[N+](=O)[O-] (mixture of isomers) | 0.809 | 0.301 (active)
Cc1[nH]n(C)c(=O)c1C(=O)c1ccc(C(F)(F)F)cc1S(C)(=O)=O | 1.01 | 1.03
NS(=O)(=O)[O-].[NH4+] | 1.06 | 1.01
CSc1nnc(C(C)(C)C)c(=O)n1/N=C/C(C)C | 1.07 | 1
CCOCCOC(=O)C(C)Oc1ccc(Oc2ncc(C(F)(F)F)cc2Cl)cc1 (configuration not stated) | 0.953 | 0.959
c1ccc2[nH]c(-c3cscn3)nc2c1 | 0.998 | 0.937
CCCCC(CC)COC(=O)COc1ccc(Cl)cc1C (configuration not stated) | 0.93 | 0.978
COC(=O)Cc1cccc2ccccc12 | 1.04 | 1.01
